BoNT A protease: inhibitors of Botulinum neurotoxin A light chain protease. multiplex microsphere protease substrate cleavage, flow cytometry. hit rate 0.17% among 360,000. AID 588499. inhibition, % at 10 µM
Anthrax LF prot: anthrax lethal factor protease inhibition; hit rate 0.12% among 360,000; multiplex microsphere protease cleavage assay, LF; P15917; inhibition, % at 10 µM
Target sequence (P15917 whole entry, looked up): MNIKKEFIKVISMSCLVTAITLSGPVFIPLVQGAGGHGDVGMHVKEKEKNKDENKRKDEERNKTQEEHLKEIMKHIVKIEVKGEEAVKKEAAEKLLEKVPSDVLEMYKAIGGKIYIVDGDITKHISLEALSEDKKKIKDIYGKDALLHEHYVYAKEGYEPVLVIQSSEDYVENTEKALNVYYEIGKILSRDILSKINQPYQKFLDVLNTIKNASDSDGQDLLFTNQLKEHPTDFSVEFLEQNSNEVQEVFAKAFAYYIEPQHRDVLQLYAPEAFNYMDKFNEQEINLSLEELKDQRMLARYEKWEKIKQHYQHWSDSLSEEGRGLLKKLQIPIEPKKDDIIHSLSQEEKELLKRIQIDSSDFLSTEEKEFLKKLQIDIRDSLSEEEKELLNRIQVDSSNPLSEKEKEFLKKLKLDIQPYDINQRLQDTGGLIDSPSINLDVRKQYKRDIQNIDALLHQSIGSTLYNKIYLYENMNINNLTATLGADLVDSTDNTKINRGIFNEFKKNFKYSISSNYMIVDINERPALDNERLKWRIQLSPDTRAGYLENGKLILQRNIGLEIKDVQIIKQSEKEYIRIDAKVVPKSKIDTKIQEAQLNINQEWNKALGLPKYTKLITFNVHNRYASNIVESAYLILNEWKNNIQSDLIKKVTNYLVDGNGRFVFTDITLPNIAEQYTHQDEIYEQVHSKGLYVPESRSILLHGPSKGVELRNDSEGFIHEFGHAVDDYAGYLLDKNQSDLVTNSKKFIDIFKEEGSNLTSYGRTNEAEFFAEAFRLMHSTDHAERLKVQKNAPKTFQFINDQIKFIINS
Autofluor counter: counter-screen for toxin protease inhibitors: compound fluorescence | compound autofluorescence counterscreen, microsphere flow cytometry; hits give high values | fluorescence intensity (concentration not given with the values) | hit rate 3.1% among 360,000 | AID 624483; in the data active = fluorescence intensity above about 16000; inconclusive = no clear call, values can overlap the other calls
BoNT-F LC inh: BoNT F light chain protease inhibition. AID 588497. hit rate 0.22% among 360,000. Multiplex microsphere protease cleavage assay, flow cytometry. inhibition, % at 10 µM; in the data active = inhibition above about 35%, passing the limit was not always enough; inconclusive = no clear call, values can overlap the other calls
BJeLR lethal: BJeLR cell viability loss; BJeLR (HRASV12) viability, CellTiter-Glo ATP luminescence, 48 h; inhibition, % (concentration not given with the values); hit rate 0.17% among 300,000; AID 1554; in the data active = inhibition above about 50%; inconclusive = no clear call, values can overlap the other calls
Of the large screens only hits and unclear results are named; the others gave an inactive call. Sampled rows, rich in hits. Any-hit rate of the full collection: about 3.5%. Cut-off read from the data, not from the text of the source, unless noted: active = inhibition above about 30%; inconclusive = no clear call, values can overlap the other calls; inactive = below that.

CC(C)c1ccc(C(=O)N2CCCCC2c2cc(C(=O)NCc3cccnc3)no2)cc1 (configuration not stated)	none (no result: BJeLR lethal)
CN(C(=O)c1cccc(NC(=O)Cc2ccc(NC(=O)C3CCCN(S(=O)(=O)c4cccc([N+](=O)[O-])c4)C3)cc2)c1)C1CCCCC1 (configuration not stated)	none (no result: BJeLR lethal)
CSc1cccc(NC(=O)c2cnccn2)c1	none
CC(C)C(=O)Nc1ccc(NC(=O)c2cc3ccccc3o2)cc1	Autofluor counter 22449
Cc1cn([C@H]2C[C@H](O)[C@@H](/C=C/C(=O)NCc3ccc4c(c3)OCO4)O2)c(=O)[nH]c1=O	none (no result: BJeLR lethal)
O=C(CN1C(=O)C(=O)c2ccccc21)NC1CCCCC1	BoNT A protease inconclusive, Autofluor counter 21596
CC1CCC(NC(=O)c2cc(Cl)nc3ccccc23)CC1 (configuration not stated)	none (no result: BJeLR lethal)
C#CCOC(=O)c1csc2nnsc12	BoNT A protease inconclusive, Autofluor counter 21747
COCC(=O)NC1CCN(C(=O)Nc2ccc(Br)cc2)CC1	Autofluor counter 16587
O=C(O)c1ccc(Nc2cc(Cl)c3nonc3c2[N+](=O)[O-])cc1	none
O=c1[nH]c(SCC2CCCCO2)nc2ccccc12 (configuration not stated)	BoNT A protease inconclusive, Autofluor counter 21391
COc1ccccc1CC(=O)NC1CCCCCC1	none
CCOc1ccc2[nH]c(=O)c(CN(Cc3cccnc3)C(=O)Nc3ccccc3OC)cc2c1	none
O=C(Nc1cc(Cl)cc(Cl)c1)C(NCCO)c1ccccc1 (configuration not stated)	Autofluor counter 22640
O=C(NC1CC1)c1cccc(Nc2ccc(-c3ccc4c(c3)OCCO4)nn2)c1	Autofluor counter 21941
CCn1c2ccccc2c2cc(NC(=O)N3CCCCC3)ccc21	none (no result: BJeLR lethal)
Brc1ccc(-c2nn3c(-c4ccco4)nnc3s2)o1	BoNT A protease inconclusive, Autofluor counter 22193
Cc1ccc(CNCC(O)(c2ccc(F)cc2)c2ccc(F)cc2)cc1	BoNT A protease inconclusive, Autofluor counter 22638
O=C(NCc1ccc(Cl)cc1)C1CCCN(c2ncnc3c2nc2n3CCCCC2)C1 (configuration not stated)	none
CN(C)C1(CNC(=O)C2CCN(S(=O)(=O)c3c(Cl)cccc3Cl)CC2)CCCCC1	none
O=C1/C(=C\c2ccc(O)c(O)c2)SC(=S)N1Cc1ccccc1	none
Cc1ccc(C)c(CC(=O)N2CCCCC2c2cc(C(=O)Nc3cccc(C#N)c3)no2)c1 (configuration not stated)	none (no result: BJeLR lethal)
O=C(NC12CC3CC(CC(C3)C1)C2)C1CCCN1C(=O)NC1CCCCC1 (configuration not stated)	none
Cn1c(=O)c2c(ncn2CCCc2ccccc2)n(C)c1=O	Autofluor counter 20359
COc1ccccc1N1CCN(C(=O)CSc2nc3ccccc3c(=O)n2CC2CCCO2)CC1 (configuration not stated)	none
CC(C)(C)Cc1c(-c2ccc(C#N)cc2)nc2c(Cl)cc(C(F)(F)F)cn12	none (no result: BJeLR lethal)
CCN1C(=O)[C@H]2[C@@H](c3ccc(OC)cc3)N[C@]3(CCCN(Cc4ccc(F)cc4)C3=O)[C@H]2C1=O	none (no result: BJeLR lethal)
Cc1ccc(C(O)c2ccncc2)cc1 (configuration not stated)	Autofluor counter 17116
O=C(Nc1ccc(Oc2ccccc2)cc1)c1ccc2sc([C@H]3C[C@H](O)[C@@H](CO)O3)nc2c1	none (no result: BJeLR lethal)
CCCN1C=CC(=C2C(=O)c3ccccc3C2=O)C=C1	BJeLR lethal 68.0
COc1ccc(CNC(=O)CSc2nnc(C)c(=O)[nH]2)cc1	none
CCc1nc(Nc2ccccc2)c2oc3ccccc3c2n1	BoNT A protease inconclusive, Autofluor counter 19756
COC(=O)C1=C(NC(=O)c2ccccc2C)CCS1	none
CC1(C)C[C@H]2C=C(C=O)[C@]3(C=O)C[C@]3(C)[C@H]2C1	BJeLR lethal 92.0
O=C1CC(C(=O)N(c2ccc(F)cc2)C(C(=O)NC2CCCC2)c2ccccn2)CS1 (configuration not stated)	Autofluor counter 22756
COc1ccc(-c2nsc(C(=O)N(c3ccc(F)cc3)C(C(=O)NC3CCCC3)c3ccc(OC)cc3)c2N)cc1 (configuration not stated)	Autofluor counter 23904
CC(=O)Nc1ccc(S(=O)(=O)N(C)c2ccccc2)cc1	none
CCC(CC)C(=O)NCCc1ccc(S(N)(=O)=O)cc1	Autofluor counter 21021
Cc1nn(C)c(C)c1S(=O)(=O)NC1CCCC1	none
CCCCOC(=O)C1=C(C)Nc2ncnn2C1c1ccc(OC)c(OC)c1OC (configuration not stated)	Autofluor counter 23980
CCOC(=O)CSc1nc2ccccc2c(=O)n1Cc1ccco1	none
Cc1[nH]c(=O)c(C(=O)/C=C/c2ccccc2F)c2c1CCCC2	none
FC(F)(F)c1cccc(CN2CCCCCC2)c1	Autofluor counter 24319
ClC1=CN(C2=NCCC2)CC1	none (no result: BJeLR lethal)
COc1ccccc1-c1noc(Cn2cc(S(=O)(=O)N3CCCC3)ccc2=O)n1	none (no result: BJeLR lethal)
c1ccc(-n2cnc3cc(NCc4cccs4)ccc32)cc1	BoNT A protease inconclusive, Autofluor counter 23254
O=C1NC[C@@H](CCCCN2C[C@H](Cc3ccc(O)cc3)N(Cc3ccccc3)C(=O)C2=O)N(Cc2ccccc2)C1=O	none (no result: BJeLR lethal)
CCCCCCCC(=O)NNC(=O)c1ccc([N+](=O)[O-])cc1	Autofluor counter 24645
CC(/C=N/NC(=O)Cc1cccs1)=C\c1ccco1	BoNT A protease inconclusive, Autofluor counter 21994
COc1cc(/C=C2/SC(=S)N(Cc3ccccc3)C2=O)ccc1O	BoNT A protease 30
O=C(O)CCCN1C(=O)/C(=C\c2ccc(-c3nc4ccccc4s3)o2)SC1=S	BoNT A protease 41.1
O=C(CN(CC1CCCO1)S(=O)(=O)c1ccc(S(=O)(=O)NC2CC2)cc1)Nc1ccccc1 (configuration not stated)	none
O=C(NCCc1cccs1)Nc1nnc([C@H]2C[C@H](O)[C@@H](CO)O2)s1	none (no result: BJeLR lethal)
COc1ccc2c(C)cc(SCC(=O)c3ccc4c(c3)OCO4)nc2c1	BoNT A protease inconclusive, Autofluor counter 23435
COc1ccc2[nH]c(=O)c(CN(CCO)C(=O)c3cccs3)cc2c1	Autofluor counter 22556
C[C@@H]1CN([C@H](C)CO)C(=O)CCCn2cc(nn2)CO[C@H]1CN(C)C(=O)C1CC1	none (no result: BJeLR lethal)
COc1ccc(C(=O)Nc2c(-c3cccs3)c(=O)c3ccccc3n2C)cc1	none
Fc1ccccc1OCCSc1nnnn1-c1ccccc1	Autofluor counter 20510
CCOC(=O)SC1=N/C(=C\c2ccc(N(C)C)cc2)C(=O)S1	Autofluor counter 19076
Cc1cccn2c(=O)c3c(nc12)N1CCc2ccccc2C1C1(C3)C(=O)NC(=O)N(C)C1=O (configuration not stated)	Autofluor counter 19729
O=C(Nc1cccc(Cl)c1)c1cnn2cccnc12	BoNT A protease inconclusive, Autofluor counter 23465
CCOC(=O)C1CCCN(C(=O)c2ccc3c(=O)n(CCOC)c(=S)[nH]c3c2)C1 (configuration not stated)	Autofluor counter 20489
C=CCn1cnc2c(c1=O)c1nc3ccccc3nc1n2/N=C/c1cccc(OC)c1	BoNT A protease inconclusive, Autofluor counter 21328 (no result: BJeLR lethal)
CC(Sc1nnnn1C)C(=O)Nc1ccccc1 (configuration not stated)	none
COc1cc(CN2CCN(c3cccc(C)c3C)CC2)cc(Br)c1O	BoNT A protease inconclusive, Autofluor counter 23780
CCN1CCN(c2ccc(S(=O)(=O)N3CCCCC3)cc2NC(=O)/C=C/c2cccc(OC)c2OC)CC1	none
CCn1c2c(c3cc(Br)ccc31)CCC/C2=N\O	Autofluor counter 29475
O=C(Cc1c(Cl)cccc1Cl)OCC(=O)c1ccc[nH]1	none (no result: BJeLR lethal)
COCCN(C(=S)Nc1ccc(C)cc1)C(C)c1ccco1 (configuration not stated)	none

Bioassay records deposited in PubChem by several laboratories.
